# PMC7862700, “An all-to-all approach to the identification of sequence-specific readers for epigenetic DNA modifications on cytosine”
# Assays:
# Experiment in all cases: DAPPL (digital affinity profiling via proximity ligation, sequencing); 10 mM Tris-HCl pH 7.5, 50 mM NaCl, 1 mM DTT, 4% glycerol, room temperature, 30 min; GST-TFs on glutathione beads, 16-mer random dsDNA library, 0.1% formaldehyde crosslink after washing; high values mean tight binding
# [1] = biological target: T1, FLI1 (Homo sapiens, UniProt Q01543 1-452); details: protein: recombinant; tags: N-terminal GST; dsDNA, one strand shown
# T1 sequence: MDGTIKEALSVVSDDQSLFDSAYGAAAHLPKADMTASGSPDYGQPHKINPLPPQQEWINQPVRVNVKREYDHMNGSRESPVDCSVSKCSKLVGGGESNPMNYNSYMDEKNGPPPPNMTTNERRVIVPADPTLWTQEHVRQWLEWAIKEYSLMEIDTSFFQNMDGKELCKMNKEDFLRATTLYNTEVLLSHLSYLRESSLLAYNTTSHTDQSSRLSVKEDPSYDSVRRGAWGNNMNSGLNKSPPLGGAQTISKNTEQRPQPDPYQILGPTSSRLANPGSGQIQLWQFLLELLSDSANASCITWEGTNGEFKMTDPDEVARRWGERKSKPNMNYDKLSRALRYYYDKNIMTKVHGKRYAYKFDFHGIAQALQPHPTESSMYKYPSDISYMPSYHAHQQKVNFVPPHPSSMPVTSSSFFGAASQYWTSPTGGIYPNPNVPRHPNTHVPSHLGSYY
# In short: (§1)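 Each value of binding signal is a hexamer's read frequency for a factor divided by the same hexamer's frequency in the tag-only sample. Barcoded, bead-captured GST fusions of human transcription factors made in yeast were pooled with that sample and incubated with 200 nmole of a random double-stranded 16-mer DNA library in Tris/NaCl/DTT/glycerol buffer at room temperature for 30 min. Washing, 0.1% formaldehyde crosslinking, proximity ligation, PCR and Illumina NextSeq500 sequencing followed.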
# [2] = biological target: T2, ELK1 (Homo sapiens, UniProt P19419 1-428); details: protein: recombinant; tags: N-terminal GST; dsDNA, one strand shown
# T2 sequence: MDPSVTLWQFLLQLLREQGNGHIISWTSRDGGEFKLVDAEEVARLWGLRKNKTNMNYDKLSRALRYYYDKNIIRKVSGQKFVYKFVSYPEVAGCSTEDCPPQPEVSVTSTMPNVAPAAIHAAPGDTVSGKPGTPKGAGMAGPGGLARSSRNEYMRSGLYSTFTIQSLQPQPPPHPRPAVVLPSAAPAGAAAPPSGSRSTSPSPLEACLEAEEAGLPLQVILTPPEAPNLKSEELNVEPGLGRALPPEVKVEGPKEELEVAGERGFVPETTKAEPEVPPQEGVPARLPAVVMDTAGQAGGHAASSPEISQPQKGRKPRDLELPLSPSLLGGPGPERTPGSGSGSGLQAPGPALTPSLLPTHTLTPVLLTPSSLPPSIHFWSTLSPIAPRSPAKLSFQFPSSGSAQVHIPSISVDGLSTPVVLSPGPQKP
# In short: as §1
# [3] = biological target: T3, GABPA (Homo sapiens, UniProt Q06546 1-454); details: protein: recombinant; tags: N-terminal GST; dsDNA, one strand shown
# T3 sequence: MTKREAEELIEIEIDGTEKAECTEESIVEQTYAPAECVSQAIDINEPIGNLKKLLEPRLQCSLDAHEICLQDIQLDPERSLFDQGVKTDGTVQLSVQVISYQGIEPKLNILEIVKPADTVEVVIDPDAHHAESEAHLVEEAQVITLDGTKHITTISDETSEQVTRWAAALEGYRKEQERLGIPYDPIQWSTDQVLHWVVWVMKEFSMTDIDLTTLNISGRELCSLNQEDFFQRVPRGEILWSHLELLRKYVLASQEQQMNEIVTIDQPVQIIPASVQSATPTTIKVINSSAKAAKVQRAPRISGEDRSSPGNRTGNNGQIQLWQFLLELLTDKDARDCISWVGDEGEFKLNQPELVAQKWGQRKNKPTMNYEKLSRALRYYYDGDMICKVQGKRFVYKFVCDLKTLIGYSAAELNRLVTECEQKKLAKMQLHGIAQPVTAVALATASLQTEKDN
# In short: as §1
# [4] = biological target: T4, ERG (Homo sapiens, UniProt P11308 1-479); details: protein: recombinant; tags: N-terminal GST; dsDNA, one strand shown
# T4 sequence: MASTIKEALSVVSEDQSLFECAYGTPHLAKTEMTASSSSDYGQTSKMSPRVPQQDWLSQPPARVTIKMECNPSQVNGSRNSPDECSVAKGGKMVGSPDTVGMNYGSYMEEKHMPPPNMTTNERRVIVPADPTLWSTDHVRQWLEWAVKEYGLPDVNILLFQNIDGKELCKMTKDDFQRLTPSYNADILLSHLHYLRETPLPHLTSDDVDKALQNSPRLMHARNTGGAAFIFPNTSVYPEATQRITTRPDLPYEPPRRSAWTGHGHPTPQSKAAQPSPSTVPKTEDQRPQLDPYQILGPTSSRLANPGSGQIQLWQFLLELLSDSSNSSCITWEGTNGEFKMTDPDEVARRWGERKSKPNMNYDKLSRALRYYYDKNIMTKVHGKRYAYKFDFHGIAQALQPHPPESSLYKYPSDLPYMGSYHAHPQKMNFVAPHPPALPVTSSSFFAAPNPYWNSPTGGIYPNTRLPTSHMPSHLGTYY
# In short: as §1
# [5] = biological target: ELF1 (Homo sapiens, UniProt P32519 1-619); details: protein: recombinant; tags: N-terminal GST; dsDNA, one strand shown
# ELF1, sequence (P32519 whole entry): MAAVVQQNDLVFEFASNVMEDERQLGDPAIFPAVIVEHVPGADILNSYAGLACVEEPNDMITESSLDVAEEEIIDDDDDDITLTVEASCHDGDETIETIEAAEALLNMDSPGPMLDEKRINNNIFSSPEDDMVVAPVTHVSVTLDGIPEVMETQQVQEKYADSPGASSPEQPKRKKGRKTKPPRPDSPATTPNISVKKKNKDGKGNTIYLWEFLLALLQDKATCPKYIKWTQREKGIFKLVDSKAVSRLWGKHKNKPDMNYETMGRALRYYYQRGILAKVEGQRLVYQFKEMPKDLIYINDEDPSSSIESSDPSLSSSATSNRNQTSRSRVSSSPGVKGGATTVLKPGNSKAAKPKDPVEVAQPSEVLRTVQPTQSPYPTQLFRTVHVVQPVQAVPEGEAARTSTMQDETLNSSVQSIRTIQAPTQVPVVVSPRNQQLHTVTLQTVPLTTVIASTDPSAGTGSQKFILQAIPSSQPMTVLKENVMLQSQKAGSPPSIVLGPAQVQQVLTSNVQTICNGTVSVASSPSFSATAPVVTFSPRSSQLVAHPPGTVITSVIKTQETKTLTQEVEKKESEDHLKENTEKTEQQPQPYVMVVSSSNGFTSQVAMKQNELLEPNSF
# In short: as §1
# [6] = biological target: T5, EHF (Homo sapiens, UniProt Q9NZC4 1-300); details: protein: recombinant; tags: N-terminal GST; dsDNA, one strand shown
# T5 sequence: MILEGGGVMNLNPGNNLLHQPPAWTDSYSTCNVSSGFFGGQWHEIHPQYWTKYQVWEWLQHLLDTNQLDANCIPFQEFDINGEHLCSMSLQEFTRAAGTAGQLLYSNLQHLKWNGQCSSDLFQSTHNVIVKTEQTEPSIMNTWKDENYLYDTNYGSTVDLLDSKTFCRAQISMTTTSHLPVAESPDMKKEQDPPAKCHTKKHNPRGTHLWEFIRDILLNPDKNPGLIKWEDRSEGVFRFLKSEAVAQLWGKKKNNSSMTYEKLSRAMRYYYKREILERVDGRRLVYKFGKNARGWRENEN
# In short: as §1
# [7] = biological target: SPI1 (Homo sapiens, UniProt P17947 1-270); details: protein: recombinant; tags: N-terminal GST; dsDNA, one strand shown
# In short: as §1
# [8] = biological target: SPIB (Homo sapiens, UniProt Q01892 1-262); details: protein: recombinant; tags: N-terminal GST; dsDNA, one strand shown
# SPIB, sequence (Q01892 whole entry): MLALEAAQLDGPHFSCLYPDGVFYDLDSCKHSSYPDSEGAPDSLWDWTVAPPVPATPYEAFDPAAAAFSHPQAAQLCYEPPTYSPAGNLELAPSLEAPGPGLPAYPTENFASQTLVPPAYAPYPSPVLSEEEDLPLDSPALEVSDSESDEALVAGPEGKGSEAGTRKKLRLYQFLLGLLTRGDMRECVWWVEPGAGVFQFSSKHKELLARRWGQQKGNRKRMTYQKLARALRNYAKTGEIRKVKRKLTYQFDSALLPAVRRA
# In short: as §1
# [9] = biological target: T6, ELK3 (Homo sapiens, UniProt P41970 1-407); details: protein: recombinant; tags: N-terminal GST; dsDNA, one strand shown
# T6 sequence: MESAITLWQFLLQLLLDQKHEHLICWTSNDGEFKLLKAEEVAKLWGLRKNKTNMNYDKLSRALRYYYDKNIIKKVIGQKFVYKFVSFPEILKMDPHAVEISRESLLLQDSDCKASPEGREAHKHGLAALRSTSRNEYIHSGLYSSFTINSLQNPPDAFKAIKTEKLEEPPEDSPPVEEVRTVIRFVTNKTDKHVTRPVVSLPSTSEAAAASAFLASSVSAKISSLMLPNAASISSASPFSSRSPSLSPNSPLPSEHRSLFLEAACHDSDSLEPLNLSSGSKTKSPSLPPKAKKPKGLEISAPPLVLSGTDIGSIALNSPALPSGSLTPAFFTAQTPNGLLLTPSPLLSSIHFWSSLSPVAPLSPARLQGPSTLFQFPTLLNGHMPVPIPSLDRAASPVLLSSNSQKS
# In short: as §1
# [10] = biological target: T7, FEV (Homo sapiens, UniProt Q99581 1-238); details: protein: recombinant; tags: N-terminal GST; dsDNA, one strand shown
# T7 sequence: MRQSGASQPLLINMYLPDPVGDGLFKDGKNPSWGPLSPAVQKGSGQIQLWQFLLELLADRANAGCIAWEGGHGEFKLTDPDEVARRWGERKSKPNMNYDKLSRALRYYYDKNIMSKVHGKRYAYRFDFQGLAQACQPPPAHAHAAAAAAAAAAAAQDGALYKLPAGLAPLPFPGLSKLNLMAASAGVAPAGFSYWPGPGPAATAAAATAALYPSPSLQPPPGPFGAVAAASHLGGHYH
# In short: as §1
# [11] = biological target: ETV5 (Homo sapiens, UniProt P41161 1-510); details: protein: recombinant; tags: N-terminal GST; dsDNA, one strand shown
# ETV5, sequence (P41161 whole entry): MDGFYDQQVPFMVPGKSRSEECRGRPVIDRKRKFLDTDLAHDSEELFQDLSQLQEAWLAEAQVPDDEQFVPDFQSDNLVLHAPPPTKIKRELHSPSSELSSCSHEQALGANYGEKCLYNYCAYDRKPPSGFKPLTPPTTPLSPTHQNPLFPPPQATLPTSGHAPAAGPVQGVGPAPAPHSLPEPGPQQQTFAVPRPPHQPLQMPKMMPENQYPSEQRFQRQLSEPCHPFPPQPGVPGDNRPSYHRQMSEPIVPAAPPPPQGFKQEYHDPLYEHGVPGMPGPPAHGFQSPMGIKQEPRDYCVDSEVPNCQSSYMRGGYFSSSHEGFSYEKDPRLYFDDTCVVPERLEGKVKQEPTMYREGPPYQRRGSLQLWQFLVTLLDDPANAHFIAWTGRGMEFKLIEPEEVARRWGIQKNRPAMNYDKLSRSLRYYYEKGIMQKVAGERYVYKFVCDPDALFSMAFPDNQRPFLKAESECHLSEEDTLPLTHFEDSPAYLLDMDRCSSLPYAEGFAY
# In short: as §1
# [12] = biological target: HSF1 (Homo sapiens, UniProt Q00613 1-529); details: protein: recombinant; tags: N-terminal GST; chain copies: 3; dsDNA, one strand shown
# HSF1, sequence (Q00613 whole entry): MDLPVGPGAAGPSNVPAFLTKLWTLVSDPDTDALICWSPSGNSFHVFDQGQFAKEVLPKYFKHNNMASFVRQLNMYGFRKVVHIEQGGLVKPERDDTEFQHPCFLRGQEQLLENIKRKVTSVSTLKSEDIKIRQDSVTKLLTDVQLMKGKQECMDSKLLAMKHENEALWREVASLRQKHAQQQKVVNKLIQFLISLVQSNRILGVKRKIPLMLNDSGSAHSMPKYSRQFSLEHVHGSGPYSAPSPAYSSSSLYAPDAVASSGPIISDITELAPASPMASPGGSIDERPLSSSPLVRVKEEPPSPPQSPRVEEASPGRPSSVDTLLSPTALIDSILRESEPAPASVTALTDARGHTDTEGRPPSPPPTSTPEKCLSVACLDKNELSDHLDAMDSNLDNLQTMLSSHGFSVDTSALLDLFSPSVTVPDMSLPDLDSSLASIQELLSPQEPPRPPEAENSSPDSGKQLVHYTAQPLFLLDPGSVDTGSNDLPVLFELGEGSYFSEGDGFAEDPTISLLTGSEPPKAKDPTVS
# In short: as §1
# [13] = biological target: T8, SPIC (Homo sapiens, UniProt Q8N5J4 1-248); details: protein: recombinant; tags: N-terminal GST; dsDNA, one strand shown
# T8 sequence: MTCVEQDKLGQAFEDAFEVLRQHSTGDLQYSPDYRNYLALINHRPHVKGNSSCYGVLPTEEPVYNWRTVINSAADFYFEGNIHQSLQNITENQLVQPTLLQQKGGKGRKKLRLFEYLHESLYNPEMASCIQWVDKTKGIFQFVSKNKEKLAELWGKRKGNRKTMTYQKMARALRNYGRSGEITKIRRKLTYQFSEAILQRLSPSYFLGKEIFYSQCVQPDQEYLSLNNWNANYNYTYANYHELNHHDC
# In short: as §1
# [14] = biological target: ELF4 (Homo sapiens, UniProt Q99607 1-663); details: protein: recombinant; tags: N-terminal GST; dsDNA, one strand shown
# ELF4, sequence (Q99607 whole entry): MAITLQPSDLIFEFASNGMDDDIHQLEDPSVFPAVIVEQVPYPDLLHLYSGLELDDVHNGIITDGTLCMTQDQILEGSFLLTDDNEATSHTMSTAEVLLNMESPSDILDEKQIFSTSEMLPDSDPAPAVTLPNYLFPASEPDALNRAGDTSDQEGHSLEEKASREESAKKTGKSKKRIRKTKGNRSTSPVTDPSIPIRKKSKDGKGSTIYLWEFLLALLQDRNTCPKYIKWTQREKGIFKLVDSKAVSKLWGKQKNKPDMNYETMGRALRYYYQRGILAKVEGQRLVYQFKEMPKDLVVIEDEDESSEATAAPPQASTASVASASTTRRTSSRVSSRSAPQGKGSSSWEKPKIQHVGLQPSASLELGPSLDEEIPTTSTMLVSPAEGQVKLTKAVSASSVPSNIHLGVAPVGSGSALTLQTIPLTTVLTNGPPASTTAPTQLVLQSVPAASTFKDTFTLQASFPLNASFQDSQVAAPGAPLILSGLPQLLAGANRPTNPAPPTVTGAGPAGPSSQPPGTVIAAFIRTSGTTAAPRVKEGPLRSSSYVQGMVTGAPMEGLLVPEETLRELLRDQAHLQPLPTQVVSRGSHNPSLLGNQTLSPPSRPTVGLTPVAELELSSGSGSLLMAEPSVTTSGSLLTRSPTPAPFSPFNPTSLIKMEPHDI
# In short: as §1
# [15] = biological target: T9, ELK4 (Homo sapiens, UniProt P28324-2 1-405); details: protein: recombinant; tags: N-terminal GST; dsDNA, one strand shown
# T9 sequence: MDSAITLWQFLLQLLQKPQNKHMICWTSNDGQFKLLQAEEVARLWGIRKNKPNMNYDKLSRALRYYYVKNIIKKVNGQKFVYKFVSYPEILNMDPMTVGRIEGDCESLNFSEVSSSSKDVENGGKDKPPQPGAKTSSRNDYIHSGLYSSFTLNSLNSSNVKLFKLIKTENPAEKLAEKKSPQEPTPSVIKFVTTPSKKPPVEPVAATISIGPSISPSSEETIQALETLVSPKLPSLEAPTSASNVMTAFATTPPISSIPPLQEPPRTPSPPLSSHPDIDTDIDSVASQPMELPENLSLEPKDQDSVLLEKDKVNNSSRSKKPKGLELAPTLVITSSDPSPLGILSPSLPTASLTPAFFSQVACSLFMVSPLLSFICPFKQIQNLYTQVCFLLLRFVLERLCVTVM
# In short: as §1
# [16] = biological target: T10, ETV2 (Homo sapiens, UniProt O00321 1-342); details: protein: recombinant; tags: N-terminal GST; dsDNA, one strand shown
# T10 sequence: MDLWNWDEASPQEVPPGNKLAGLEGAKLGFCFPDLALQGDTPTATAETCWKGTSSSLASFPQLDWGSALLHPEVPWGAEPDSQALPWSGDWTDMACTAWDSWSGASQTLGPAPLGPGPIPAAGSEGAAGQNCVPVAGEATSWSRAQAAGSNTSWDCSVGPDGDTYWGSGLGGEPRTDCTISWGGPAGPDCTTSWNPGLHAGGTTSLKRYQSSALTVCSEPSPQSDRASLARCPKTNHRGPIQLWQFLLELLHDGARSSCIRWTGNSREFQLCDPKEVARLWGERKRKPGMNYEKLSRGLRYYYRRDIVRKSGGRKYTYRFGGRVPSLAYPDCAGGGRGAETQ
# In short: as §1
# [17] = biological target: T11, ELF3 (Homo sapiens, UniProt P78545 1-371); details: protein: recombinant; tags: N-terminal GST; dsDNA, one strand shown
# T11 sequence: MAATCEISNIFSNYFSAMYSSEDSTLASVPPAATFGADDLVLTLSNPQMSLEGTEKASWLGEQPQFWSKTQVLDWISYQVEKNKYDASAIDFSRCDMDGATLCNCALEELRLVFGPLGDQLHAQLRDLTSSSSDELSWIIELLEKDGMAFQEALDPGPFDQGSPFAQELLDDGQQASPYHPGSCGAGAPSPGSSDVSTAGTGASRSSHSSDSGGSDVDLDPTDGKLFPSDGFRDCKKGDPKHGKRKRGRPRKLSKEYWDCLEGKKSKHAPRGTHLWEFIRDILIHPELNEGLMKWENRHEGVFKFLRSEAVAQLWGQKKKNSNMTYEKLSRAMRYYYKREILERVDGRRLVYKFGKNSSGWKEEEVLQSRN
# In short: as §1
# [18] = biological target: CRX (Homo sapiens, UniProt O43186 1-299); details: protein: recombinant; tags: N-terminal GST; dsDNA, one strand shown
# CRX, sequence (O43186 whole entry): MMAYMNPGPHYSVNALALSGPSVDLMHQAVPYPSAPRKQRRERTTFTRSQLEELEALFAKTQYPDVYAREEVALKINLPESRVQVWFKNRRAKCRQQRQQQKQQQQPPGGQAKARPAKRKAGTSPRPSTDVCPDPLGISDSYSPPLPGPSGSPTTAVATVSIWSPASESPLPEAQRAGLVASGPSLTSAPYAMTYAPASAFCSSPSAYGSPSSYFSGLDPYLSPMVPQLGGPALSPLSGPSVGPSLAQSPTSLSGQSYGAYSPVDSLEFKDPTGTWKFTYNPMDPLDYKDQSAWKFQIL
# In short: as §1
# [19] = biological target: ETV1 (Homo sapiens, UniProt P50549 1-477); details: protein: recombinant; tags: N-terminal GST; dsDNA, one strand shown
# ETV1, sequence (P50549 whole entry): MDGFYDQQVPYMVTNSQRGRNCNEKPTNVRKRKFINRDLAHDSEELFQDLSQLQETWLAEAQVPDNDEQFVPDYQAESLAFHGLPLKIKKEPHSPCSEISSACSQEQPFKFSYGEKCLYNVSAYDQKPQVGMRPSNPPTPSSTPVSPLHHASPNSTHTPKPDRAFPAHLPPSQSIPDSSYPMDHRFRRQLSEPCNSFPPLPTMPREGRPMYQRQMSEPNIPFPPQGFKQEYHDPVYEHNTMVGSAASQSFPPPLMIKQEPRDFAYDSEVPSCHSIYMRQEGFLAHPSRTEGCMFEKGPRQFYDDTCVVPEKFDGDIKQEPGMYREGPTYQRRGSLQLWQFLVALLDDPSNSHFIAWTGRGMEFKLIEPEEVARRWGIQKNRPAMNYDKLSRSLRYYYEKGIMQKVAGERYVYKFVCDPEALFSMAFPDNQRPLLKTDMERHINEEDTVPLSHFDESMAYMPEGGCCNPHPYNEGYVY
# In short: as §1
sequence,measurement,setting,value
AAACTC,binding signal,[1],"1.29 fold enrichment (6-mer frequency, TF over GST control)"
same,binding signal,[2],"1.3 fold enrichment (6-mer frequency, TF over GST control)"
same,binding signal,[3],"1.15 fold enrichment (6-mer frequency, TF over GST control)"
same,binding signal,[4],"1.17 fold enrichment (6-mer frequency, TF over GST control)"
same,binding signal,[5],"1.25 fold enrichment (6-mer frequency, TF over GST control)"
same,binding signal,[6],"1.24 fold enrichment (6-mer frequency, TF over GST control)"
same,binding signal,[7],"1.13 fold enrichment (6-mer frequency, TF over GST control)"
same,binding signal,[8],"1.18 fold enrichment (6-mer frequency, TF over GST control)"
same,binding signal,[9],"1.16 fold enrichment (6-mer frequency, TF over GST control)"
same,binding signal,[10],"1.18 fold enrichment (6-mer frequency, TF over GST control)"
same,binding signal,[11],"1.22 fold enrichment (6-mer frequency, TF over GST control)"
same,binding signal,[12],"1.18 fold enrichment (6-mer frequency, TF over GST control)"
same,binding signal,[13],"1.26 fold enrichment (6-mer frequency, TF over GST control)"
same,binding signal,[14],"1.22 fold enrichment (6-mer frequency, TF over GST control)"
same,binding signal,[15],"1.04 fold enrichment (6-mer frequency, TF over GST control)"
same,binding signal,[16],"1.3 fold enrichment (6-mer frequency, TF over GST control)"
same,binding signal,[17],"1.25 fold enrichment (6-mer frequency, TF over GST control)"
same,binding signal,[18],"1.18 fold enrichment (6-mer frequency, TF over GST control)"
same,binding signal,[19],"1.22 fold enrichment (6-mer frequency, TF over GST control)"
